What all share (test): NCI-60 one-dose screen, 48 h (100 = growth as untreated, 0 = no growth, -100 = all killed)
For one assay, the system named is NCI-H23 lung. The settings on record: 10 µM unless noted.
The next assay concerns NCI-H226 lung. The settings on record: 10 µM unless noted.
The subject of a further assay is NCI-H322M lung. The settings on record: 10 µM unless noted.
Another assay deals with HOP-62 NSCLC. Conditions: 10 µM unless noted.
Another assay deals with NCI-H460 lung. Conditions: 10 µM unless noted.
The subject of the next assay is HOP-92 NSCLC. The settings on record: 10 µM.
The test system of another assay is NCI-H522 lung. The settings on record: 10 µM unless noted.
For a further assay, the system named is A549/ATCC NSCLC. The settings on record: 10 µM unless noted.
Another assay concerns 786-0 renal. Conditions: 10 µM unless noted.
The next assay concerns COLO 205 colon. The settings on record: 10 µM unless noted.
A further assay relates to DU-145 prostate. Conditions: 10 µM unless noted.
The subject of the next assay is K-562 leukemia. The settings on record: 10 µM unless noted.
For a further assay, the system named is MALME-3M melanoma. The settings on record: 10 µM unless noted.
A further assay deals with MDA-MB-231 breast. Conditions: 10 µM unless noted.
The subject of a further assay is RXF 393 renal. Conditions: 10 µM unless noted.
The next assay concerns SF-268 CNS. Conditions: 10 µM unless noted.
A further assay relates to SF-295 CNS. The settings on record: 10 µM unless noted.
The next assay relates to SF-539 CNS. Conditions: 10 µM unless noted.
Another assay relates to UACC-257 melanoma. Conditions: 10 µM unless noted.

Compounds without any hit were thinned out: in the full panel of roughly 83,000, 20% have a hit.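 Testing used 96-well plates and a 48-hour single-concentration exposure. Example: -40 means 40% of the starting cells died.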 Unmarked numbers belong to inactive results. Activity calls are given as the source filed them. How the source made its calls: active means growth percent below 10; inactive means the rest.

Take `O=S(=O)(NCCNc1nccc(-n2cnc3ccccc32)n1)c1ccc(Cl)cc1`: the growth in the assay with NCI-H23 lung was 101%; with NCI-H226 lung, 91.1%; in the assay with NCI-H322M lung, 95.3%; in the assay on HOP-62 NSCLC, 95.4%; in the assay with NCI-H460 lung, 103%; in the assay on HOP-92 NSCLC, 90.2%. Also, the growth in the assay on NCI-H522 lung is 92.1%; in the assay on A549/ATCC NSCLC, 103%; in the assay on 786-0 renal, 99%; with COLO 205 colon, 104%; in the assay on DU-145 prostate, 104%; in the assay on K-562 leukemia it was 97.6%. The growth in the assay with MALME-3M melanoma is 99.5%; in the assay with MDA-MB-231 breast, 90.6%; in the assay with RXF 393 renal, 117%; with SF-268 CNS it was 92.3%; in the assay on SF-295 CNS, 96.7%; in the assay with SF-539 CNS, 91.2%. Besides, the growth with UACC-257 melanoma was 103%.
Turning to `COc1cc(-c2nc(SCCC(C)C)nc(NNC(=O)c3ccncc3)c2C#N)cc(OC)c1OC`, the growth with NCI-H23 lung was 91.2%; in the assay on NCI-H226 lung, 93%; in the assay on NCI-H322M lung, 64.6%; in the assay on HOP-62 NSCLC, 63.9%; with NCI-H460 lung, 105%; with HOP-92 NSCLC it was 32.9%. The growth is 27.9% with NCI-H522 lung; 76.5% in the assay on A549/ATCC NSCLC; 32.3% in the assay on 786-0 renal; 65.9% in the assay on COLO 205 colon; 79.1% in the assay with DU-145 prostate; 74.6% with K-562 leukemia. Moreover, the growth with MALME-3M melanoma is 105%; in the assay with MDA-MB-231 breast it was 27.9%; with RXF 393 renal it was -16.7% (active); in the assay on SF-268 CNS, 56%; with SF-295 CNS, 65.7%; with SF-539 CNS it was 71.6%. The growth in the assay with UACC-257 melanoma was 94.2%.
As for `Nc1ccccc1NC(=O)c1ccc(NC(=O)C/C=C/c2cccnc2)cn1`, the growth with NCI-H23 lung is 22.7%; with NCI-H226 lung, 25.1%; in the assay with NCI-H322M lung, 35.9%; in the assay with HOP-62 NSCLC it was 27.1%; in the assay with NCI-H460 lung, 31.6%; in the assay with HOP-92 NSCLC it was -7.8% (active). Also, the growth in the assay on NCI-H522 lung was 0.109% (active); in the assay with A549/ATCC NSCLC, 33.5%; in the assay with 786-0 renal, 31.9%; in the assay on COLO 205 colon, -21.9% (active); with DU-145 prostate, 6.29% (active); with K-562 leukemia, 15.7%. For the same compound, the growth was 15.6% in the assay on MALME-3M melanoma; 41.6% with MDA-MB-231 breast; -35.5% (active) in the assay with RXF 393 renal; 28.3% in the assay on SF-268 CNS; 21.8% in the assay with SF-295 CNS; 9.41% (active) in the assay on SF-539 CNS. Further, in the assay on UACC-257 melanoma, the growth was 14.5%.
`CN1CCN(c2ccc(/C=N/n3cnc4oc(-c5ccccc5)cc4c3=N)cc2)CC1`: the growth in the assay with NCI-H23 lung is 93.6%; in the assay with NCI-H226 lung it was 87.5%; with NCI-H322M lung, 91.1%; in the assay with HOP-62 NSCLC, 84.2%; in the assay on NCI-H460 lung, 99.6%; with HOP-92 NSCLC, 61.4%. Further, the growth with NCI-H522 lung is 84.4%; in the assay on A549/ATCC NSCLC, 75.1%; in the assay on 786-0 renal, 52.8%; in the assay with COLO 205 colon, 63.5%; in the assay with DU-145 prostate, 100%; in the assay with K-562 leukemia it was 6.36% (active). The growth in the assay on MALME-3M melanoma was 113%; in the assay with MDA-MB-231 breast, 65.3%; in the assay with RXF 393 renal it was -5.53% (active); with SF-268 CNS, 92.5%; in the assay with SF-295 CNS, 99.6%; with SF-539 CNS, 84.9%. Moreover, the growth with UACC-257 melanoma was 96.7%.
As for `COc1c(N2CC3CCCNC3C2)c(F)cc2c(=O)c(C(=O)N/N=C/c3ccccc3)cn(C3CC3)c12` (stereo not given), the growth with NCI-H23 lung is 90.7%; with NCI-H226 lung, 103%; in the assay with NCI-H322M lung, 94%; in the assay on HOP-62 NSCLC, 96.6%; with NCI-H460 lung, 98.7%; in the assay on HOP-92 NSCLC, 75.3%. Besides, the growth was 109% with NCI-H522 lung; 101% in the assay with A549/ATCC NSCLC; 66.6% in the assay on 786-0 renal; 97.5% in the assay with COLO 205 colon; 104% in the assay with DU-145 prostate; 54.1% in the assay on K-562 leukemia. The growth in the assay with MALME-3M melanoma is 94.1%; with MDA-MB-231 breast it was 94.9%; with SF-268 CNS it was 85.2%; in the assay on SF-295 CNS, 104%; in the assay on SF-539 CNS, 83.7%; with UACC-257 melanoma it was 106%.
For the compound `O=S(=O)(NCCCNc1nccc(-n2cnc3ccccc32)n1)c1ccc(C(F)(F)F)cc1`, the growth with NCI-H23 lung is 91.3%; with NCI-H226 lung it was 77.8%; in the assay with NCI-H322M lung, 103%; in the assay with HOP-62 NSCLC, 87.1%; in the assay with NCI-H460 lung, 89.8%; in the assay on HOP-92 NSCLC, 80.2%. Further, the growth was 70% with NCI-H522 lung; 86.3% with A549/ATCC NSCLC; 91.2% in the assay on 786-0 renal; 96.4% in the assay on COLO 205 colon; 94.5% in the assay on DU-145 prostate; 67.6% in the assay on K-562 leukemia. For the same compound, the growth is 98.4% in the assay on MALME-3M melanoma; 83.1% with MDA-MB-231 breast; 105% in the assay on RXF 393 renal; 86.8% with SF-268 CNS; 81.2% with SF-295 CNS; 87.9% with SF-539 CNS. The growth in the assay on UACC-257 melanoma was 97.8%.
As to `NS(=O)(=O)c1ccc(Nc2nc(Nc3ccccc3)nc3nnc(SCC(=O)NC4CCCCC4)n23)cc1`, the growth was 109% in the assay on NCI-H23 lung; 100% with NCI-H226 lung; 104% with NCI-H322M lung; 103% in the assay with HOP-62 NSCLC; 106% with NCI-H460 lung; 105% in the assay on HOP-92 NSCLC. Besides, the growth in the assay with NCI-H522 lung was 92.1%; in the assay on A549/ATCC NSCLC, 108%; in the assay with 786-0 renal it was 103%; in the assay with COLO 205 colon, 110%; in the assay with DU-145 prostate it was 106%; with K-562 leukemia it was 94.1%. For the same compound, the growth was 101% in the assay on MALME-3M melanoma; 95% in the assay with MDA-MB-231 breast; 126% in the assay with RXF 393 renal; 106% in the assay with SF-268 CNS; 105% with SF-295 CNS; 96.1% in the assay on SF-539 CNS. For the same compound, the growth in the assay on UACC-257 melanoma was 104%.
In the case of `COc1ccc(NC2=C(Cl)C(=O)c3nc(C)ccc3C2=O)cc1OC`, the growth is 59% in the assay with NCI-H23 lung; 97.1% in the assay on NCI-H226 lung; 99% with NCI-H322M lung; 110% in the assay with HOP-62 NSCLC; 100% in the assay with NCI-H460 lung; 112% with HOP-92 NSCLC. Besides, the growth with NCI-H522 lung is 78.8%; with A549/ATCC NSCLC, 107%; with 786-0 renal, 99%; in the assay on COLO 205 colon, 108%; in the assay with DU-145 prostate, 93%; in the assay with K-562 leukemia it was 7.18% (active). The growth in the assay on MALME-3M melanoma was 94.5%; in the assay on MDA-MB-231 breast, 73%; in the assay on SF-268 CNS, 84.7%; in the assay with SF-295 CNS, 104%; with SF-539 CNS, 103%; in the assay on UACC-257 melanoma, 91%.

Values taken from PubChem BioAssay (NCI).
